SMN2 splice enh = SMN2 splice variant enhancement; actives 2.8% (n = 210,000); AID 1458; Potency, µM (doses to about 46.1 µM), hits mostly activators; HEK293 SMN2-luciferase splicing reporter, luminescence, 30-36 h; note: nearly all actives have a fitted effect of over 55% in size
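qHTS luciferase splicing reporter: luminescence rises when SMN2 exon 7 is included in transfected HEK293 cells. Compound exposure lasted 30-36 h at 37C, with 4.5 mM final sodium butyrate as control, followed by a ONE-Glo read.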
FLuc counter = firefly luciferase modulation, counter-screen for miR-21 project; purified FLuc, Km substrates, luminescence inhibition; actives 6.9% (n = 360,000); AID 588342; P08659; Potency, µM (doses to about 57.5 µM), usual class: inhibitors; note: nearly all actives have a fitted effect of over 55% in size
Target sequence (P08659 whole entry, looked up): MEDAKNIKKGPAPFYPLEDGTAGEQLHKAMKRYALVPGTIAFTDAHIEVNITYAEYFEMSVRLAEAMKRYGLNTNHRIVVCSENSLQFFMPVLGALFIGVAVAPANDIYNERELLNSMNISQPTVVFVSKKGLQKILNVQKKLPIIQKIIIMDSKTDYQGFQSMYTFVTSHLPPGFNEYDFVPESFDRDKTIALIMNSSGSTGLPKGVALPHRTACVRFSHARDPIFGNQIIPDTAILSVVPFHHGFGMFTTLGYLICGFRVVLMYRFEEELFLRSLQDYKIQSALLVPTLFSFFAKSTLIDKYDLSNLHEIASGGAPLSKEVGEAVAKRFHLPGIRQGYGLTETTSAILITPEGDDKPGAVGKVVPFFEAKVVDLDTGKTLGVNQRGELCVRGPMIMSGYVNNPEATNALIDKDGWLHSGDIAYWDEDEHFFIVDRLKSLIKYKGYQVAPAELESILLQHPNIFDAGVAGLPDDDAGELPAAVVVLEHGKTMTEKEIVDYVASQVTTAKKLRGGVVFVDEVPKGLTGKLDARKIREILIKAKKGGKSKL
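Biochemical qHTS of compounds, final roughly 60 µM downward over six points, against 10 nM purified firefly luciferase using Km concentrations of substrates (10 uM D-luciferin, 10 uM ATP) in Tris acetate pH 7.5 buffer; luminescence output.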
p53 reactivator = mutant p53 re-activation in reporter cells | Potency, µM (doses to about 92.2 µM), hits mostly activators | AID 504706 | H1299 p53-A138V BP100-luciferase reporter, luminescence, 24 h | actives 0.063% (n = 320,000); note: nearly all actives have a fitted effect of over 45% in size
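p53-null H1299 cells stably carrying temperature-sensitive p53-A138V and a BP100-luciferase reporter were pinned with compounds (4-point, 1:5 series) and held 24 hrs at 37 deg C. Luminescence was read 10 min after detection reagent.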
Rab9 prom act = Rab9 promoter activation; Huh7 Rab9 promoter-luciferase reporter, luminescence, 24 h; Potency, µM (series often up to 9.22 µM), actives largely listed as activators; actives 2.8% (n = 320,000); AID 485297; note: nearly all actives have a fitted effect of over 60% in size
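Cells were plated at 1500 per well in reduced-serum medium with 10% FBS and left 2 h. Compound in DMSO was then added for 24 h at 37 °C. Reporter signal was read by luminescence after 10 min with luciferase detection reagent.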
NPC1 promoter act = activators of NPC1 promoter; Huh7 NPC1 promoter luciferase reporter, 24 h; Potency, µM (titrated, usually from 9.22 µM), hits mostly activators; actives 2.4% (n = 320,000); AID 485313; note: nearly all actives have a fitted effect of over 60% in size
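Readout is luciferase luminescence, reflecting NPC1 promoter activation in stably transfected Huh7 cells after 24 h compound exposure at 37 °C in reduced-serum medium with 10% FBS.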
ELG1 genotox = genotoxicity induction in ELG1-luciferase HEK293T cells. HEK293T ELG1-luciferase reporter, luminescence, 16 h. Potency, µM (doses to about 46 µM), hits mostly activators. actives 1.3% (n = 330,000). AID 504466; note: nearly all actives have a fitted effect of over 60% in size
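Genotoxicity was scored as increased ELG1-luciferase reporter signal, measured by ONE-Glo luminescence (30 min, room temperature). Compound or vehicle exposure of the HEK293T reporter cells lasted 16 hr at 37°C.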
Each line names hits and unclear results; the compound was inactive in the other large screens. Compounds with a hit are over-represented: about 7.4% of the library has one in this group of screens. Calls come from the whole dose curve; as a rule, active = well fitted curve in the direction sought with a large enough effect; inconclusive = small, poorly fitted or top-dose-only effect, or another doubt; inactive = no such curve, though single readings can be large; an effect the other way counts as inactive or inconclusive.

C[C@H](CO)N1C[C@H](C)[C@H](CN(C)S(C)(=O)=O)Oc2c(cccc2N(C)C)C1=O	none (no result: SMN2 splice enh, FLuc counter, Rab9 prom act, NPC1 promoter act)
O=S(=O)(NC1C2CC3CC(C2)CC1C3)c1ccccc1 (centres undefined)	none (no result: SMN2 splice enh, FLuc counter)
C/C(=N\Nc1cccc2cccnc12)c1ccccc1O	SMN2 splice enh 25.1µM, FLuc counter 1.2µM, Rab9 prom act inconclusive, ELG1 genotox inconclusive
Cc1cccc2c1-c1sc(C(=O)Nc3nccs3)cc1CO2	SMN2 splice enh inconclusive, FLuc counter 2.4µM, p53 reactivator inconclusive, Rab9 prom act 1.1µM, NPC1 promoter act 2.5µM, ELG1 genotox inconclusive
O=C(Nc1ccc2nc(-c3cccs3)[nH]c2c1)c1ccco1	SMN2 splice enh inconclusive, FLuc counter 7.6µM, Rab9 prom act inconclusive
CC(=O)c1sc(Nc2nc3ccc(F)cc3s2)nc1C	SMN2 splice enh 12.6µM, FLuc counter 3.38µM, p53 reactivator inconclusive, Rab9 prom act 1.78µM, NPC1 promoter act 2.82µM
CN(C)c1ccc(NC(=S)NCC2CCCO2)cc1 (centres undefined)	SMN2 splice enh 13µM, FLuc counter inconclusive, p53 reactivator inconclusive, ELG1 genotox inconclusive
Cc1nc2c(-c3ccccc3)c(C)nn2c(C)c1CCC(=O)N1CCOCC1	none
O=C(CC(NCc1cccnc1)C(=O)O)Nc1ccc(F)cc1 (centres undefined)	none (no result: p53 reactivator, Rab9 prom act, NPC1 promoter act, ELG1 genotox)
CSCCC(N=C1NS(=O)(=O)c2ccccc21)C(=O)N1CCCC(C(N)=O)C1 (centres undefined)	FLuc counter inconclusive (no result: SMN2 splice enh)
COc1cc(/C=N/NS(=O)(=O)c2ccc3ccccc3c2)ccc1OCc1ccc(C(=O)O)cc1	FLuc counter 0.34µM, Rab9 prom act 2µM, NPC1 promoter act 0.63µM, ELG1 genotox inconclusive (no result: SMN2 splice enh)
O=C(NCC(O)c1ccccc1)c1ccccc1 (centres undefined)	FLuc counter 21µM, Rab9 prom act 4µM, NPC1 promoter act 2.8µM, ELG1 genotox inconclusive (no result: SMN2 splice enh)
Cc1cc(C(=O)Nc2ccccn2)cs1	SMN2 splice enh 7.9µM, FLuc counter 11µM, p53 reactivator inconclusive, Rab9 prom act 1.4µM, NPC1 promoter act 1.4µM, ELG1 genotox inconclusive
CCN(CC)S(=O)(=O)c1ccc(C(=O)Nc2ccc(C(F)(F)F)n(C)c2=O)cc1	none (no result: SMN2 splice enh)
CCCCn1c(O)c(/C=C/C=C/C=Nc2ccccc2)sc1=S	FLuc counter 11µM
Cc1ccc(C(=O)Nc2nnc(-c3ccc(C(C)(C)C)cc3)s2)cc1	FLuc counter inconclusive
Cn1c(C(=O)NCCN2CCOCC2)cc2c(=O)n3ccccc3nc21	p53 reactivator inconclusive (no result: SMN2 splice enh)
O=C(OCc1csc(-c2ccccc2)n1)c1ccc(O)cc1	FLuc counter 19µM, Rab9 prom act inconclusive, ELG1 genotox inconclusive
Cc1cccc(C(=O)Nc2cc(-c3nc4cccnc4s3)ccc2C)c1	none (no result: SMN2 splice enh, p53 reactivator, Rab9 prom act, NPC1 promoter act, ELG1 genotox)
CC(OC(=O)Cn1ccccc1=O)C(=O)Nc1cc(Cl)cc(Cl)c1 (centres undefined)	none (no result: SMN2 splice enh, FLuc counter, Rab9 prom act, NPC1 promoter act)
COc1ccc(N2C(=O)c3ccccc3NC23CCCCC3)cc1	SMN2 splice enh 13µM, FLuc counter 11µM, p53 reactivator inconclusive, Rab9 prom act 2.5µM, NPC1 promoter act 2.8µM, ELG1 genotox inconclusive
Cc1ccc(C)c(S(=O)(=O)c2nnn3c2nc(NC2CCCCC2)c2sccc23)c1	none (no result: SMN2 splice enh, p53 reactivator, Rab9 prom act, NPC1 promoter act, ELG1 genotox)
COc1ccc(N(Cc2nnc3n2CCCCC3)C(=O)Nc2ccc(Cl)cc2)cc1Cl	none (no result: SMN2 splice enh, p53 reactivator, Rab9 prom act, NPC1 promoter act, ELG1 genotox)
CCCn1nc(NC(=O)c2cccs2)c2cc3cc(OC)ccc3nc21	FLuc counter 10.7µM, p53 reactivator inconclusive
O=C(NC(=S)Nc1ccc(F)cc1)c1ccc2c(c1)OCCO2	SMN2 splice enh inconclusive, FLuc counter 1.9µM, Rab9 prom act 0.5µM, NPC1 promoter act 0.63µM, ELG1 genotox inconclusive
Cc1ccc(NC(=O)CCc2c(C)nc3nc(C)nn3c2C)c(Cl)c1	none (no result: p53 reactivator, Rab9 prom act, NPC1 promoter act, ELG1 genotox)
COc1ccc(/C=C2\CCn3c2nc2ccccc2c3=O)cc1OC	FLuc counter 8.49µM, Rab9 prom act 2.51µM, NPC1 promoter act 3.55µM, ELG1 genotox inconclusive (no result: SMN2 splice enh, p53 reactivator)
COc1ccc(N2C(=O)c3ccccc3NC2(C)C)cc1	SMN2 splice enh 8.9µM, p53 reactivator inconclusive, Rab9 prom act inconclusive, NPC1 promoter act inconclusive
CC1CCC(NC(=O)CNC(=O)c2cccs2)CC1 (centres undefined)	FLuc counter inconclusive, Rab9 prom act 4µM, NPC1 promoter act inconclusive, ELG1 genotox inconclusive (no result: SMN2 splice enh)
Cc1snc(SCC(=O)c2ccc(F)cc2)c1C#N	FLuc counter inconclusive, Rab9 prom act 2.8µM, NPC1 promoter act inconclusive
O=C(O)c1ccc(-c2nnc(-c3ccc([N+](=O)[O-])cc3)o2)cc1	none (no result: SMN2 splice enh, p53 reactivator)
CCOc1ccc(NC(=O)c2ccc3c(=O)n4c(nc3c2)CCCCC4)cc1	none
Nc1ccc(C(=O)Nc2ccc3nc(-c4ccncc4)[nH]c3c2)cc1	SMN2 splice enh inconclusive, FLuc counter 17µM
Cc1cc2nc(N3CCN(C(=O)c4ccco4)CC3)sc2cc1C	FLuc counter 6.01µM, p53 reactivator inconclusive, Rab9 prom act 0.794µM, NPC1 promoter act 2.51µM (no result: SMN2 splice enh)

High-throughput results from PubChem.
